Assay outcomes deposited in PubChem by The Scripps Research Institute Molecular Screening Center.
M1 PAM: potentiates human M1 receptor response to acetylcholine; activation, % at 3 µM; 0.088% of 360,000 active; CHO-K1 hM1, Fluo-8 calcium fluorescence, ACh EC20; 0% = ACh EC20, 100% = maximal ACh; AID 588819; in the data active = activation above about 19%, passing the limit was not always enough
Target sequence (P11229 whole entry, looked up): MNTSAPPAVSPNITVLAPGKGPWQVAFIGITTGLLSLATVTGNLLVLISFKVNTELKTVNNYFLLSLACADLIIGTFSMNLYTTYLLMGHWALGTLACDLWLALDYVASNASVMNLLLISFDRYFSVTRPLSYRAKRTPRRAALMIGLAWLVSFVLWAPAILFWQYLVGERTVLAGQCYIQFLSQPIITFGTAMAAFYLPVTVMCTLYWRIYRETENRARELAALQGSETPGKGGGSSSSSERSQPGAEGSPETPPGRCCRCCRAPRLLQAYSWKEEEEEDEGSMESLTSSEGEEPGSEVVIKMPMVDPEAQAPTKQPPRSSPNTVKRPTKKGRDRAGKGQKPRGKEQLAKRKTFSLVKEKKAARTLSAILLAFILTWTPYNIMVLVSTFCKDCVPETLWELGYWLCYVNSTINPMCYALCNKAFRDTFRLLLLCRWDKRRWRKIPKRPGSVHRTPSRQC
CHO-K1 Ca ag: nonselective activator or artifact in parental CHO-K1 cells. 0.48% of 360,000 active. activation, % at 3 µM. Fluo-8 calcium fluorescence; scaled to maximal ATP response, vehicle zero. AID 602248; in the data active = activation above about 15%;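 note: untransfected CHO-K1 host cells lacking M1 receptor as counterscreen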
CHO-K1 Ca antag: nonselective inhibitor or artifact in parental CHO-K1 cells | ATP-induced calcium, Fluo-8 fluorescence | inhibition, % at 3 µM | 0.6% of 360,000 active | AID 602250;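 active = inhibition above a per-plate cutoff, the plate's mean sample inhibition plus 3 SD, cut at about 24% in these data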
CHRM1 agonist: human M1 muscarinic receptor agonism | P11229 | CHO-K1 hM1, Fluo-8 calcium fluorescence, agonist mode; 0% DMSO, 100% acetylcholine EC100 | activation, % at 3 µM | 0.33% of 360,000 active | AID 588814;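 active = activation above the run's mean compound activation plus 3 SD, cut at about 16% in these data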;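 note: peak over basal fluorescence ratio within a 140 s kinetic read after compound addition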
CHO-K1 Ca PAM: nonselective activator or artifact in parental CHO-K1 calcium assay | 0.02% of 360,000 active | activation, % at 3 µM | ATP EC20, Fluo-8 calcium fluorescence; 0% at ATP EC20, 100% at ATP max | AID 602247;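 active = activation above the run cutoff, the mean activation of all test compounds plus 3 SD, cut at about 40% in these data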;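 note: peak over basal fluorescence ratio in a 140 s read after ATP addition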
CHRM1 antagonist: blocks human M1 muscarinic receptor; CHO-K1 hM1, Fluo-8 calcium fluorescence, ACh EC80 antagonist; inhibition, % at 3 µM; 1.3% of 360,000 active; AID 588852;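 active = percent inhibition above its own plate's cutoff, namely the mean of that plate's compound wells plus 3 SD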;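 note: peak over basal fluorescence ratio during 140 s after agonist addition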
Large screens that a line does not name were inactive. Rows were chosen to be rich in hits. Some 2.4% of all compounds tested hit in one or more screens of this group.

CCCCn1c(N)c(N(CC(C)C)C(=O)CCCc2cccs2)c(=O)[nH]c1=O	CHO-K1 Ca antag 26
CCCCNC(=O)C1(C)CCCCN1Cc1ccccc1-c1ccccc1 (stereo unspecified)	CHRM1 antagonist 31
CC(C)Cc1nc2oc3c(=O)[nH]cnc3c2c2c1CCCC2	none
COc1ccc(OC)c(NC(=O)c2cc(OC(C)=O)cc(C(=O)Nc3cc(OC)ccc3OC)c2)c1	CHO-K1 Ca antag 30.2
COCCNC(=O)c1cccc(OC2CCN(Cc3ccc(C(=O)OC)cc3)CC2)c1	CHRM1 agonist 19.2, CHRM1 antagonist 70.5
COc1ccccc1CNS(=O)(=O)c1ccc2c(c1)CC(C)N2C(=O)C1CC1 (stereo unspecified)	none
CSC1=NSC2=NC(=O)/C(=C\c3cccs3)C(=N)N12	none
CCOC(=O)/C(=N\Nc1ccccc1Cl)N1CCN(Cc2ccccc2)CC1	none
CC(C)(C)OC(=O)N1CCCC(C(=O)Nc2cccc(C(=O)NCCc3ccccc3)c2)C1 (stereo unspecified)	none
COc1cc2cc(C(=O)NCCc3c[nH]c4ccccc34)c(N)nc2cc1OC	CHO-K1 Ca ag 19 (no result: M1 PAM, CHRM1 agonist, CHRM1 antagonist)
COc1ccc(Nc2nc(N)nc(CSC(=S)N3CCCCC3)n2)cc1	none
Oc1ccccc1N1CCN(CC(O)COC2CCCc3ccccc32)CC1 (stereo unspecified)	CHRM1 antagonist 39
O=C1CS/C(=N\NC(=O)c2ccccc2)N1	none
CC(C)n1cc(C(=O)N2CCCC(N3CCN(c4ccc(F)cc4)CC3)C2)cn1 (stereo unspecified)	none
COc1ccc(-n2cc(CN(C)CCO)c(-c3cccc(F)c3)n2)cc1	CHO-K1 Ca ag 18
Cc1ccccc1NC(=O)c1cccc(S(=O)(=O)N2CCCCC2)c1	none
CN(C)CCOC(c1ccc(Cl)cc1)c1ccccn1 (stereo unspecified)	none
N#CC1(NC(=O)CSc2nc3ncc(Cl)cc3[nH]2)CCCCC1	none
COc1ccc(-c2c(-c3ccc(O)cc3O)n[nH]c2C(F)(F)F)cc1	none
CC1(c2ccc(OC(F)F)cc2)NC(=O)N(CC(=O)Nc2ccc(F)cc2)C1=O (stereo unspecified)	CHO-K1 Ca ag 25, CHRM1 agonist 29
CSc1nc(Oc2cccc(C(F)(F)F)c2)cc(C(F)(F)F)n1	none
COCCNC(=O)c1cccc(OC2CCN(Cc3ccc(C(C)C)cc3)CC2)c1	none
CCN(Cc1ccc(C#CCCO)cc1)CC1CCCN(CCc2cccc(F)c2)C1 (stereo unspecified)	CHRM1 antagonist 52
O=C1N[C@@H](c2ccccc2)COC(=O)[C@@H](Cc2ccc(F)cc2)C/C=C\C[C@@H]1CC(=O)N(CCO)Cc1ccccc1	CHO-K1 Ca ag 17
CC1(C(=O)NS(=O)(=O)Cc2ccccc2)CCN1C(=O)C/C=C/c1ccccc1 (stereo unspecified)	none
COc1cc(CCC(=O)OCC(=O)Nc2sccc2C(N)=O)cc(OC)c1OC	CHO-K1 Ca antag 39, CHRM1 antagonist 37
Cc1ccccc1-n1c(SCC(=O)N2CCCC2)nnc1-c1ccccn1	M1 PAM 21.9
Clc1ccc(OCCCN2CCCC2)cc1Cl	CHRM1 antagonist 38
COc1ccc(C)cc1-n1c(-c2ccncc2)n[nH]c1=S	none
CCOc1ccc(S(=O)(=O)NCCC(=O)Nc2ccncc2)cc1	none
CCn1c(SCc2cccc(C)c2)nnc1-c1ccc(C)cc1	CHO-K1 Ca ag 16
COc1ccc(-c2c(NC(=O)CC(C)C)n(C)c3ccccc3c2=O)cc1OC	none
COc1cc(OC)cc(C(=O)NC(C(=O)NCc2ccccn2)C(C)C)c1 (stereo unspecified)	CHRM1 antagonist 78
CCOC(=O)C1=CCN(S(=O)(=O)c2ccccc2Cl)C1c1ccc(Cl)c(Cl)c1 (stereo unspecified)	none
Cn1cccc1C(=O)NCC1COc2ccccc2O1 (stereo unspecified)	none
Cc1ccc(NC(=O)CN2C(=O)NC(C)(c3ccc(Cl)cc3)C2=O)cc1 (stereo unspecified)	CHRM1 agonist 18
CCCc1cc(=O)oc2cc(OCC(=O)NCCc3c[nH]c4ccc(OC)cc34)ccc12	none
CCc1cc(C(=O)OC)c(NC(=O)CC2Nc3cc(C)c(C)cc3NC2=O)s1 (stereo unspecified)	none
CCOc1ccc(-n2c(-c3ccc(OC)cc3)c[n+]3c2CCCCC3)cc1	none
CC(C)c1ccc2c(c1)C1(NN=C(c3ccccc3)S1)C(=O)N2 (stereo unspecified)	CHRM1 antagonist 30
COc1ccc2c(c1)OC[C@H]1[C@H]2N2C(=O)c3cc(OC)ccc3NC(=O)[C@@]2(C)[C@H]1c1ccccc1	CHRM1 antagonist 27
